Only a selection was taken, and hits are over-represented in it overall.
Tg IFNy HTS – T. gondii growth inhibition with IFN-gamma, primary screen, cell-based | Toxoplasma gondii growth in IFN-gamma-treated host cells; stronger effect = lower value | activity change, negative = inhibition, % (test concentration not listed) | 69,000 compounds, 3.8% hits; in the data active = activity change below about -70%, passing the limit was not always enough;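 note: host cells are HeLa cells infected with Toxoplasma gondii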
Large screens that a line does not name were inactive; ! = not active in a repeat.

CCSCCN1CCC(=O)N(Cc2ccccc2)C(CC)C1 (centres undefined)	none
Cc1nc(OCC(=O)Nc2ccccc2C(F)(F)F)c2ccccc2n1	none
CC(=O)N1[C@H](CN2CCCC2)C[C@H]2CN(Cc3ccc(C)o3)CC[C@H]21	Tg IFNy HTS -79.9
Cc1noc(C)c1NC(=O)Nc1ccc2c(c1)C(=O)N([C@@H](C)CO)C[C@@H](C)[C@@H](CN(C)S(=O)(=O)c1cccs1)OCCCC[C@@H](C)O2	none
O=C1NCC(=O)N2CCN(Cc3coc4ccccc4c3=O)CC12 (centres undefined)	none
O=C(NC1CCCCC1)C(c1ccccc1)N(CCc1ccccc1)C(=O)c1cnsn1 (centres undefined)	none
Cc1c(C(=O)NCCCN2CCCCC2)oc2ccc3c(c12)C(O)CC1(CCCCC1)O3 (centres undefined)	none
O=C(CC(SC(=O)c1ccccc1)c1ccc(Cl)cc1)c1ccccc1 (centres undefined)	none
COc1cccc(NC(=O)Cn2c(=O)ccc3cc(S(=O)(=O)N4CCCC4)ccc32)c1	none
CCOC(=O)[C@@]12CCCN(Cc3ccccn3)C[C@@H]1CN(C(C)C)C2	none
CCN1c2cc(C)ccc2-n2cccc2C12CCN(C(=O)NC(C)C)CC2	none
COCCN1C(=O)CCc2cc(NS(=O)(=O)c3cccs3)ccc21	none
O=C1CCCN1CC1CN(CC2CCOC2)Cc2nccn2C1 (centres undefined)	none
Fc1cccc(CNc2c3c(nc4cc(-c5cccc(Cl)c5)nn24)CCC3)c1	Tg IFNy HTS -90
CCOc1ccc(C2CCCN2C(=O)c2cc(C)nc3c2c(=O)[nH]c(=O)n3C)cc1 (centres undefined)	none
CCCSCCCNc1nc(-c2nnc(-c3cccc(C)c3)o2)nc2ccccc12	Tg IFNy HTS -107
CN(C)C(=O)[C@H]1C[C@@H]2CN(S(=O)(=O)c3ccccc3)C[C@H]1O2	none
COc1cccc(-c2nc3c(s2)CN(C(=O)Nc2ccc(OC)cc2OC)CC3)c1	none
COc1ccc(-c2nc(CN3C(=O)C(O)(c4ccccc4)c4ccccc43)c(C)o2)cc1 (centres undefined)	Tg IFNy HTS -78
Cc1nc(-c2ccc(F)cc2)sc1CCNC(=O)c1cccc(F)c1	none
O=c1c2ccccc2oc2cc(O)ccc12	none
Cc1nsc(NC(=O)NCc2cccc(CN3CCCC3)c2)n1	none
O=C(Nc1csc(-c2ccc(Cl)cc2)c1)c1cccnc1Oc1ccc(Cl)cc1	none
COc1ccccc1NC(=O)N1C[C@H](O)COC[C@@H]2O[C@@H](CC(=O)N3CCC(Cc4ccccc4)CC3)CC[C@H]21	Tg IFNy HTS -75.2
O=c1cccnn1CC1CN(c2ncc(F)cn2)Cc2nccn2C1 (centres undefined)	none
Cc1ccc(NC(=O)Cn2c(=O)cc(C(=O)N3CCc4ccccc4C3)c3ccccc32)cc1F	none
Cc1nc(-c2ccc(Cl)cc2)sc1CCNC(=O)C(C)C	none
Cn1cc(CN2CCCC3(COCCN(c4ccccc4)C3)C2)cn1 (centres undefined)	none
O=C(c1ccco1)N1CCOC2CC(COCc3ccccn3)CC21 (centres undefined)	none
Nc1ncnc2c1c(-c1cccc(OCc3ccccc3)c1)cn2C1CC(CN2CCCC2)C1 (centres undefined)	Tg IFNy HTS -74.0
O=S(=O)(c1ccc(F)cc1)N1CCCCN2[C@@H](CO)[C@H](c3ccc(-c4cncnc4)cc3)[C@@H]2C1	none
CCCS(=O)(=O)c1ccc2nc(NC(=O)OC)[nH]c2c1	none
C[C@H]1[C@H](C)CC[C@]2(C(=O)O)CC[C@]3(C)C(=CC[C@@H]4[C@@]5(C)C[C@@H](O)[C@H](O)[C@@](C)(CO)[C@@H]5CC[C@]43C)[C@H]12	Tg IFNy HTS -74.2!
COc1cccc([C@@H]2CCN(Cc3ccc(C(=O)O)cc3)C[C@H]2O)c1	none
CCOc1ccc(C2c3[nH]c4ccccc4c3CCN2C(=O)c2ccc(OC)cc2)cc1 (centres undefined)	none
CC(=O)Nc1cc(OC(C)=O)c2nonc2c1OC(C)=O	Tg IFNy HTS -75.1
CC1CCCCN1CCNC(=O)c1csc(-c2ccc(N3CCCC3)nc2)n1 (centres undefined)	none
CC(=O)N1CCc2nc(C)nc(NCC[C@@H]3C[C@@H]4C=C[C@H]3C4)c2CC1	none
CCN1C(=O)C2(c3ccccc31)c1[nH]c3ccccc3c1CCN2C(C)=O (centres undefined)	none
NC(=O)c1ccc(-c2nc(-c3ccc4c(c3)OCO4)c(-c3ccccn3)[nH]2)cc1	none
CC1(C)Cc2c(sc3ncnc(N)c23)CO1	none
Cc1ccccc1NC(=O)N1CC[C@@H]2Oc3ccccc3S(=O)(=O)N[C@@H]2CC1	none
CCCCN(CCCC)c1ncnc2c1sc1nc3c(cc12)COC(C)(C)C3	Tg IFNy HTS -103
CC(C)(Oc1ccc2c(c1)CCC2)C(=O)NCC1(O)CCCNCC1 (centres undefined)	none
CN(C)CCCN1c2ccccc2CCc2ccc(Cl)cc21	Tg IFNy HTS -70!
CC1=C(C(=O)N2CCCC(C(=O)c3ccc4c5c(cccc35)CC4)C2)OCCO1 (centres undefined)	none
CCOc1ccc(-c2noc(-c3c(O)c4ccccc4[nH]c3=O)n2)cc1	none
COCCO[C@H]1CCN(C(=O)C2CCOCC2)[C@H]1Cc1ccncc1	none
